# Inconclusive results are not listed. Activity calls are given as the source filed them. Unless noted, the call rests on the fitted dose curve; in most records, active means well fitted inhibition curve with a large enough effect; inconclusive means small, poorly fitted or top-dose-only effect; inactive means flat fitted curve, though single readings scatter.
# Legend:
# [1] = qHTS drug screen for cell cycle checkpoint inhibitors in PARPi-resistant BRCA-mutant ovarian cancer cell lines. (AID 1963452; calls by dose curve); conditions: PEO1/OlaR viability, CellTiter-Glo luminescence, 96 h, stronger effect = lower value
# Method in brief: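 PEO1, PEO4 and PEO1/OlaR ovarian cancer cells, 600 per well, exposed 96 h at 37C to a dilution series. Viability read by CellTiter-Glo luminescence, normalized to DMSO and empty wells; activity summarized as Z-AUC.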
# [2] = qHTS profiling for inhibitors of Plasmodium falciparum proliferation (AID 504749); further: potency means the concentration at half of the fitted maximal effect;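 on activity, negative = inhibition: 0% = DMSO vehicle and full inhibition = artemisinin control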; on all read-outs here: nearly all actives have a fitted effect of over 60% in size; conditions: P. falciparum in erythrocytes, SYBR Green DNA, 72 h; for activity, negative = inhibition: at 28.7 µM (top of the series)
# Method in brief: (§1)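 In a 72 h erythrocytic culture (37 C, humidified, 5% CO2) at 2.5% hematocrit and 0.3% starting parasitemia, compounds were tested; SYBR Green I in detergent lysis buffer stained parasite DNA overnight.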
# [3] = system: 7G8; experiment: as above; conditions: P. falciparum in erythrocytes, SYBR Green DNA, 72 h; series mostly up to 28.7 µM
# Method in brief: as §1
# [4] = system: ATS189; experiment: as above; conditions: P. falciparum in erythrocytes, SYBR Green DNA, 72 h; series mostly up to 28.7 µM
# Method in brief: as §1
# [5] = qHTS for identification of novel therapeutic agents for treatment of microphthalmiaassociated transcription factor (MiT) renal cell carcinoma (RCC) (AID 1963991); conditions: CellTiter-Glo, 48 h, stronger effect = lower value
# Method in brief: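 Three TFE3-fusion RCC lines (UOK109, UOK124, UOK145), 500 cells/well in complete medium, were treated with MIPE 4.0 compounds for 48 hours at 37 C. Viability was by CellTiter-Glo luminescence, normalized to DMSO (100%) and empty wells (0%); curves fitted over 11 concentrations.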
# [6] = system: 3D7; experiment: qHTS profiling for inhibitors of Plasmodium falciparum proliferation (AID 504749); further: nearly all actives have a fitted effect of over 60% in size; further: potency means the concentration at half of the fitted maximal effect;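 on activity, negative = inhibition: 0% = DMSO vehicle and full inhibition = artemisinin control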; conditions: P. falciparum in erythrocytes, SYBR Green DNA, 72 h; series mostly up to 28.7 µM
# Method in brief: as §1
# [7] = system: AA1029; experiment: as above; conditions: P. falciparum in erythrocytes, SYBR Green DNA, 72 h; series mostly up to 28.7 µM
# Method in brief: as §1
# [8] = system: AS120; experiment: as above; conditions: P. falciparum in erythrocytes, SYBR Green DNA, 72 h; series mostly up to 28.7 µM
# Method in brief: as §1
# [9] = system: ATS95; experiment: as above; conditions: P. falciparum in erythrocytes, SYBR Green DNA, 72 h; series mostly up to 28.7 µM
# Method in brief: as §1
# [10] = system: C2A; experiment: as above; conditions: P. falciparum in erythrocytes, SYBR Green DNA, 72 h; series mostly up to 28.7 µM
# Method in brief: as §1
# [11] = system: CP185; experiment: as above; conditions: P. falciparum in erythrocytes, SYBR Green DNA, 72 h; series mostly up to 28.7 µM
# Method in brief: as §1
# [12] = system: CP191; experiment: as above; conditions: P. falciparum in erythrocytes, SYBR Green DNA, 72 h; series mostly up to 28.7 µM
# Method in brief: as §1
# [13] = system: CP192; experiment: as above; conditions: P. falciparum in erythrocytes, SYBR Green DNA, 72 h; series mostly up to 28.7 µM
# Method in brief: as §1
# [14] = measured here: PEO1 parental Z-AUC
# [15] = TFE3-RCC UOK109 viability, measured here: UOK109 Z-AUC
# [16] = TFE3-RCC viability, measured here: UOK124 Z-AUC
# [17] = TFE3-RCC viability, measured here: UOK145 Z-AUC
structure (smiles),measurement,setting,value
O=c1[nH]cc(F)c(=O)[nH]1,Z-AUC,[1],0.953 (inactive)
same,Z-AUC,[1]; [14],0.582
same,Z-AUC,[1]; measured here: PEO4 Z-AUC,0.136
same,"activity, negative = inhibition",[2]; parasite line B,-26.3% (inactive)
same,Potency,[3],12600 nM (active)
same,Potency,[4],inactive
CN(CCOc1ccc(NS(C)(=O)=O)cc1)CCc1ccc(NS(C)(=O)=O)cc1,z-score,[5]; [15],0.684
same,z-score,[5]; [16],0.913
same,z-score,[5]; [17],0.774
same,"activity, negative = inhibition",[2]; parasite line A,1.37% (inactive)
same,"activity, negative = inhibition",[2]; parasite line B,5.56% (inactive)
same,Potency,[6],inactive
same,Potency,[3],inactive
same,Potency,[7],inactive
same,Potency,[8],inactive
same,Potency,[4],inactive
same,Potency,[9],inactive
same,Potency,[10],inactive
same,Potency,[11],inactive
same,Potency,[12],inactive
same,Potency,[13],inactive
CN(Cc1cnc2nc(N)nc(N)c2n1)c1ccc(C(=O)N[C@@H](CCC(=O)O)C(=O)O)cc1,Z-AUC,[1],0.203 (inactive)
same,Z-AUC,[1]; [14],0.268
same,Z-AUC,[1]; measured here: PEO4 Z-AUC,0.255
same,Potency,[2]; parasite line A,112 nM (active)
same,Potency,[2]; parasite line B,141 nM (active)
same,Potency,[6],141 nM (active)
same,Potency,[3],126 nM (active)
same,Potency,[7],inactive
same,Potency,[8],141 nM (active)
same,Potency,[10],251 nM (active)
same,Potency,[13],inactive
CC1(CN2CCC(n3c(=O)[nH]c4ccccc43)CC2)OCc2ccccc2-n2cccc21 (stereo not given),Z-AUC,[1],1.14 (inactive)
same,Z-AUC,[1]; [14],0.846
same,Z-AUC,[1]; measured here: PEO4 Z-AUC,0.865
same,Potency,[3],3160 nM (active)
same,Potency,[8],10000 nM (active)
same,Potency,[13],inactive
CC#C[C@]1(O)CC[C@H]2[C@@H]3CCC4=CC(=O)CCC4=C3[C@@H](c3ccc(N(C)C)cc3)C[C@@]21C,Z-AUC,[1],1.15 (inactive)
same,Z-AUC,[1]; [14],0.225
same,Z-AUC,[1]; measured here: PEO4 Z-AUC,0.142
same,Potency,[2]; parasite line A,8910 nM (active)
same,Potency,[2]; parasite line B,8910 nM (active)
same,Potency,[6],8910 nM (active)
same,Potency,[3],2820 nM (active)
same,Potency,[7],12600 nM (active)
same,Potency,[8],7080 nM (active)
same,Potency,[12],11200 nM (active)
CN1CCN2c3ccccc3Cc3ccccc3C2C1 (stereo not given),"activity, negative = inhibition",[2]; parasite line A,6.93% (inactive)
same,"activity, negative = inhibition",[2]; parasite line B,3.33% (inactive)
same,Potency,[6],inactive
same,Potency,[3],inactive
same,Potency,[7],inactive
same,Potency,[8],inactive
same,Potency,[4],inactive
same,Potency,[9],inactive
same,Potency,[10],inactive
same,Potency,[11],inactive
same,Potency,[12],inactive
same,Potency,[13],inactive
CC1(C)O[C@H]2CC(=O)OC[C@]23[C@H]2CC[C@@]4(C)[C@H](c5ccoc5)OC(=O)[C@H]5O[C@]54[C@]2(C)C(=O)C[C@@H]13,z-score,[5]; [15],0.617
same,z-score,[5]; [16],0.649
same,z-score,[5]; [17],1.11
CN(C)CCC=C1c2ccccc2C=Cc2ccccc21,Z-AUC,[1],-0.345 (inactive)
same,Z-AUC,[1]; [14],0.579
same,Z-AUC,[1]; measured here: PEO4 Z-AUC,0.349
same,"activity, negative = inhibition",[2]; parasite line A,-3.11% (inactive)
same,"activity, negative = inhibition",[2]; parasite line B,-19.2% (inactive)
same,Potency,[6],inactive
same,Potency,[3],7940 nM (active)
same,Potency,[4],inactive
same,Potency,[10],inactive
same,Potency,[11],inactive
same,Potency,[13],inactive
CN1CCC(=C2c3ccccc3CC(=O)c3sccc32)CC1,Z-AUC,[1],1.25 (inactive)
same,Z-AUC,[1]; [14],1.46
same,Z-AUC,[1]; measured here: PEO4 Z-AUC,0.927
same,Potency,[2]; parasite line A,5010 nM (active)
same,Potency,[3],11200 nM (active)
same,Potency,[9],11200 nM (active)
same,Potency,[13],inactive
CN1CCC(=C2c3ccccc3C=Cc3ccccc32)CC1,Z-AUC,[1],0.372 (inactive)
same,Z-AUC,[1]; [14],0.535
same,Z-AUC,[1]; measured here: PEO4 Z-AUC,0.739
same,"activity, negative = inhibition",[2]; parasite line A,13.5% (inactive)
same,"activity, negative = inhibition",[2]; parasite line B,3.94% (inactive)
same,Potency,[6],inactive
same,Potency,[7],inactive
same,Potency,[4],inactive
same,Potency,[9],inactive
same,Potency,[10],inactive
same,Potency,[11],inactive
same,Potency,[12],inactive
same,Potency,[13],inactive
CN(C)CCOC(c1ccccc1)c1ccccc1,Z-AUC,[1],-0.454 (inactive)
same,Z-AUC,[1]; [14],0.718
same,Z-AUC,[1]; measured here: PEO4 Z-AUC,-0.44
same,"activity, negative = inhibition",[2]; parasite line A,13.6% (inactive)
same,"activity, negative = inhibition",[2]; parasite line B,11.2% (inactive)
same,Potency,[6],inactive
same,Potency,[3],11200 nM (active)
same,Potency,[12],inactive
same,Potency,[13],inactive
CCOC(=O)c1ncn2c1CN(C)C(=O)c1cc(F)ccc1-2,Z-AUC,[1],1.34 (inactive)
same,Z-AUC,[1]; [14],1.08
same,Z-AUC,[1]; measured here: PEO4 Z-AUC,1.29
same,"activity, negative = inhibition",[2]; parasite line A,8.32% (inactive)
same,"activity, negative = inhibition",[2]; parasite line B,17% (inactive)
same,Potency,[6],inactive
same,Potency,[7],inactive
same,Potency,[8],inactive
same,Potency,[4],inactive
same,Potency,[9],inactive
same,Potency,[10],inactive
same,Potency,[11],inactive
same,Potency,[12],inactive
same,Potency,[13],inactive
Clc1ccc(C(c2ccccc2Cl)C(Cl)Cl)cc1 (stereo not given),Z-AUC,[1],-0.334 (inactive)
same,Z-AUC,[1]; [14],0.14
same,Z-AUC,[1]; measured here: PEO4 Z-AUC,0.236
same,"activity, negative = inhibition",[2]; parasite line A,-12.9% (inactive)
same,"activity, negative = inhibition",[2]; parasite line B,-9.4% (inactive)
same,Potency,[7],inactive
same,Potency,[8],inactive
same,Potency,[4],inactive
same,Potency,[9],inactive
same,Potency,[10],inactive
same,Potency,[11],inactive
same,Potency,[13],inactive
O=C(Nc1ccc([N+](=O)[O-])cc1Cl)c1cc(Cl)ccc1O,Z-AUC,[1],-0.74 (inactive)
same,Z-AUC,[1]; [14],-1.01
same,Z-AUC,[1]; measured here: PEO4 Z-AUC,-1.03
same,Potency,[6],1780 nM (active)
same,Potency,[3],891 nM (active)
same,Potency,[8],794 nM (active)
same,Potency,[10],inactive
same,Potency,[11],inactive
same,Potency,[12],891 nM (active)
Clc1ccccc1C(c1ccccc1)(c1ccccc1)n1ccnc1,Z-AUC,[1],-0.839 (inactive)
same,Z-AUC,[1]; [14],-1.06
same,Z-AUC,[1]; measured here: PEO4 Z-AUC,-0.849
same,Potency,[2]; parasite line A,631 nM (active)
same,Potency,[2]; parasite line B,708 nM (active)
same,Potency,[7],891 nM (active)
same,Potency,[8],178 nM (active)
same,Potency,[4],708 nM (active)
same,Potency,[9],1000 nM (active)
same,Potency,[10],1780 nM (active)
same,Potency,[11],1780 nM (active)
same,Potency,[12],794 nM (active)
same,Potency,[13],1810 nM (active)
Cc1ccc(-c2cc(C(F)(F)F)nn2-c2ccc(S(N)(=O)=O)cc2)cc1,Z-AUC,[1],1.19 (inactive)
same,Z-AUC,[1]; [14],0.566
same,Z-AUC,[1]; measured here: PEO4 Z-AUC,1.1
same,Potency,[11],inactive

# From PubChem BioAssay (NCATS)
